The sample as a whole holds a higher share of hits than the screen did.
mHTT-CaM PPI inh: mutant huntingtin-calmodulin interaction inhibitors – biochemical, AlphaScreen, primary screen | P42858 | AlphaScreen His-mHTT/GST-CaM binding, luminescence | inhibition, % at 15 µM | 190,000 tested, 3.6% active;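 also: 0% = both proteins with DMSO and 100% = one protein alone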
Pf apPOL inh: Pf-apPOL inhibitors, biochemical, fluorescence. Recombinant Pf-apPOL, molecular beacon fluorescence, 1.5 h. inhibition, % at 10 µM. 210,000 tested, 0.25% active
* = called active by the depositor; i = inactive; . = not tested or not shown; ! = not confirmed by another sample. Rule as the data show it: active = inhibition above about 50%; inactive = the rest.

SMILES	mHTT-CaM PPI inh	Pf apPOL inh
O=C(c1cc(Cl)sc1Cl)N1CCN(c2nc3ccc([N+](=O)[O-])cc3s2)CC1	3	-4
Cc1ccc(N=C2C(=O)N(CN3CCOCC3)c3ccccc32)cc1C	58*	7
Fc1ccc(-c2csc(Nc3ccc(Br)cc3)n2)cc1	98*	1
CCOc1ccccc1NC(=O)c1c(NCc2ccccn2)sc2c1CCC(C)C2 (configuration not stated)	20	-17
O=C(c1ccc([N+](=O)[O-])cc1)N1N=C(c2ccccc2)CC1(O)C(F)(F)F (configuration not stated)	7	1
COc1cc(C2Nc3ccccc3-c3nnc(SC)nc3O2)cc(Br)c1O (configuration not stated)	2	-3
O=C(COc1ccc(F)cc1)N1CCCC(c2ccnc(-c3ccccc3)n2)C1 (configuration not stated)	73*	-1
O=C(NC1CCCCCCC1)c1ccc(Br)o1	-1	-8
CC(=O)Nc1ccc(NC(=O)c2oc(=O)c3ccccc3c2-c2ccccc2)cc1	29	-5
COCCN=C1Nc2ccccc2NC12CCCN(C(=O)Cc1cccc(OC)c1)C2 (configuration not stated)	39	-3
CCCN1CCN(c2ncc3c(n2)CCN(Cc2cc(Br)cs2)C3)CC1	29	1
CSc1ccccc1CN1CCC(CNC(=O)C(=O)Nc2cccc(Cl)c2C)CC1	-1	-2
COc1ccc(Nc2ncc3c(n2)CCN(Cc2cc(Br)cs2)C3)cc1	66*	-9
CCOc1ccc(-c2cnc3ccccc3n2)cc1	-11	0
O=[N+]([O-])c1ccc2[nH]c3c(c2c1)CCCC3NC1Cc2ccccc2C1 (configuration not stated)	93*	-2
CN(C)c1ccc(NC(=O)Cn2c(-c3ccccc3F)nc3ccccc3c2=O)cc1	8	0
Cc1ccc(-n2cc(-c3ccccc3)c3c(NCC4CCCO4)ncnc32)cc1 (configuration not stated)	56*	-11
CCN1CCCc2cc(CCNC(=O)Nc3ccc(OC)c(OC)c3)ccc21	86*	-2
CC1CN=C2C(N3CCN(C(=O)c4ccccc4C(F)(F)F)CC3)=NC=CN21 (configuration not stated)	13	-13
O=C(NCCN1CCC(Cc2ccccc2)CC1)c1ccc2c(c1)NC(=O)C1CCCCN21 (configuration not stated)	97*	2
CCCCn1c(CN2C(=O)c3ccccc3C2=O)nc2ccccc2c1=O	1	-4
CC(=O)c1ccc(NC(=O)CN(C)S(=O)(=O)c2ccc3[nH]c4c(c3c2)CCCC4)cc1	41	-2
CC(C)NC(=O)c1ccc(OCC2CCCN(C(=O)c3ccco3)C2)cc1 (configuration not stated)	10	-3
O=C1NC(c2cccs2)Nc2sc3c(c21)CCCC3 (configuration not stated)	7	-2
N#CCCN(/N=C/c1cccc2ccccc12)C1=NS(=O)(=O)c2ccccc21	i	.
SMILES	mHTT-CaM PPI inh	Pf apPOL inh
CCN1c2ccc(C)cc2C(=O)NC12CCN(C(=O)c1ccc(Br)cc1)CC2	2	-2
COC(=O)c1sc(-c2ccc(Cl)cc2)cc1NC(=O)c1cccnc1Oc1ccccc1	.	-6
COc1ccc(C2C(=O)N(C3CCC(C)CC3)CC(=O)N2Cc2ccccc2Cl)cc1OC (configuration not stated)	15	-8
COc1ccc(Nc2ccc(C(F)(F)F)cc2[N+](=O)[O-])cc1	53*	0
Oc1ccc(-c2[nH]ncc2Oc2ccc(-c3ccccc3)cc2)c(O)c1	51*	0
CN(Cc1ccccc1)S(=O)(=O)c1ccc2[nH]c3c(c2c1)CCCC3	71*	-4
COc1ccc(-c2cc(C(F)(F)F)n3ncc(C(=O)N4CCCC4)c3n2)cc1	-6	-7
Cn1nc(C(=O)NCc2ccc(Cl)cc2)c2c1CCN(C(=O)c1ccco1)C2	5	5
Cc1cccc2nc(CSc3n[nH]c(N)n3)cc(=O)n12	2	52*
CCOc1ccccc1C(=O)N1CC2CN(S(=O)(=O)c3ccc(C)cc3)CC(C1)O2	23	4
COc1ccc(-c2nc(-c3cc4cc(OC)ccc4oc3=O)cs2)cc1	8	-1
O=c1[nH]c2ccc(Cl)cc2c(-c2ccccc2)c1CN1CCCCC1	100*	0
Cc1ccc2c(c1)/C(=C/c1nc3ccccc3c(=O)n1-c1ccccc1[N+](=O)[O-])C(=O)N2	86*	2
CCOC(=O)c1ccc(NC(=O)CN2CCN(c3ccc(OC)cc3)C2=O)cc1	-7	-1
COc1ccccc1NC(=O)N1CCN(c2ccccc2OC)CC1	-1	-30
COc1ccc(C2=NC(C(C)C)NC(c3ccccc3O)C2)cc1OC (configuration not stated)	78*	-4
Cc1ccc(-n2nc3c(c2NC(=O)c2ccccc2I)CSC3)cc1	25	-5
CCN1CCN(C(=O)CN2C(=O)/C(=C/c3ccc(C(F)(F)F)cc3)Sc3ccccc32)CC1	68*	2
CCc1onc(C)c1C1CCCN1Cc1cc(Cl)ccc1O (configuration not stated)	-11	-1
Cc1ccc2cccc(SCC(=O)Nc3ccc(F)cc3)c2n1	-1	-14
COc1ccc(NC(N)=Nc2nc(C)cc(C)n2)cc1OC	-4	-10
Cc1ccc(C2C(C#N)=C(N)Oc3n[nH]c(C)c32)c(C)c1 (configuration not stated)	2	-3
COc1cccc(CN2CCc3c([nH]c4ccccc34)C2)c1OC	18	5
O=C(c1cc(-c2ccncc2)nc2ccccc12)N1CCN(c2cccc(Cl)c2)CC1	91*	-6
CC1(C)C(C=C(Cl)Cl)C1C(=O)Nc1ccc(Cl)c(Cl)c1 (configuration not stated)	-21	-6
SMILES	mHTT-CaM PPI inh	Pf apPOL inh
Cc1nc(C(=O)NCc2ccc(N3CCCC3)cc2)c(C)n1C1CCN(C)CC1	55*	1
COc1ccc(N=c2scc(-c3ccc(OC)cc3F)n2CCO)cc1	27	-6
NC(=NOC(=O)c1csc([N+](=O)[O-])c1)c1cc(C(F)(F)F)cc(C(F)(F)F)c1	.	-6
Cc1ccc(-c2csc(N3N=C(c4ccc([N+](=O)[O-])cc4)CC3=O)n2)cc1	53*	0
COc1ccc(OC)c(C=C2SC(=S)N(C(C(=O)O)C(C)C)C2=O)c1 (configuration not stated)	51*	-38
CCOc1ccccc1N1CCN(S(C)(=O)=O)CC1	-4	-1
O=C(O)CN1C(=O)/C(=C2/SC(N3CCOCC3)=NC2=O)c2cc(Br)ccc21	0	2
Cc1ccc(N2C(=O)NC(=O)/C(=C\c3ccc(OCC(=O)O)c(Br)c3)C2=O)cc1	2	-8
O=C(NCCC1=CCCCC1)C(=O)Nc1ccc([N+](=O)[O-])cc1	-4	-9
CCNC(=O)c1csc(COc2ccccc2F)n1	-8	1
O=C(c1ccccc1F)N1CCC(n2nc(-c3ccsc3)ccc2=O)CC1	86*	6
Cc1ccc(C=C2Oc3cc(OC(=O)C(C)(C)C)ccc3C2=O)o1	1	-8
O=C(O)C=CC(=O)NCc1ccncc1	.	-5
Cc1ccc(C2CC(c3ccccc3O)=NC3(CCN(C(C)C)CC3)N2)cc1 (configuration not stated)	25	6
Cc1noc(COC2CCCN(C(=O)COc3ccccc3C)C2)n1 (configuration not stated)	-1	-3

Screening results deposited in PubChem by University of Kansas High Throughput Screening Laboratory.
